For seven compounds, outcome and AC50 results are on record in PubChem BioAssay (EPA / NIEHS).

The nature of experiment [1]: ATG_CRE_CIS: Attagene CIS-FACTORIAL HepG2 Assay for human cAMP Responsive Element (CRE) binding protein 3 (AID 2282926). The note with it: HepG2 CRE cis-reporter, Attagene multiplexed mRNA; actives raise or lower the signal. The procedure, abridged: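 HepG2 cells transiently transfected with a multiplexed reporter library (CRE-driven unit among them) were dosed for 24 h. Reporter mRNA was quantified by RT-PCR, fluorescent labelling, HpaI digestion and capillary electrophoresis, with bidirectional fitting against DMSO baseline.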

Experiment [2] has as its target CCAAT/enhancer-binding protein beta (Homo sapiens) (UniProt P17676). The experiment can be described thus: ATG_C_EBP_CIS: Attagene CIS-FACTORIAL HepG2 Assay for human CCAAT/Enhancer Binding Protein (C/EBP) beta (AID 2282927). The note with it: HepG2 Attagene cis-factorial transcription factor reporter; actives raise or lower the signal. The procedure, abridged:
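RT-PCR/capillary electrophoresis fluorescence of reporter mRNA, 24 h post-dose, in HepG2 cells carrying transfected cis-promoter reporter units. Bidirectional curve fitting against DMSO baseline captures gain or loss of signal.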

A short description of experiment [3]: ATG_CMV_CIS: Attagene CIS-FACTORIAL HepG2 Assay for human CMV (Internal Marker) (AID 2282928).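 Further: endpoint acts as a background internal control marker rather than a target.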 The note with it: HepG2 CMV promoter reporter, transcription factor profiling; actives raise or lower the signal. The essentials: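 Endogenous transcription factor activity read in HepG2 via transfected cis-promoter reporter units. After 24 h dosing, reporter mRNA measured by RT-PCR/capillary electrophoresis; gain or loss of signal fit relative to DMSO.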

Experiment [4] in a line: ATG_DR4_LXR_CIS: Attagene CIS-FACTORIAL HepG2 Assay for human Liver X Receptor (LXR), DR4 submotif (AID 2282929). The note with it: HepG2 Attagene DR4 cis-reporter, mRNA transcription; actives raise or lower the signal. The procedure, abridged: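 HepG2, transient MRTU transfection, cis-element (DR4) promoter; 24 h compound exposure; total RNA → oligo(dT) RT → PCR → 6-FAM primer extension → HpaI cut → CE. Gain/loss vs DMSO, bidirectional fit.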

For experiment [5], the target named is Aryl hydrocarbon receptor (Homo sapiens) (UniProt P35869). The experiment can be described thus: ATG_Ahr_CIS: Attagene CIS-FACTORIAL HepG2 Assay for human Aryl Hydrocarbon Receptor (Ahr) (AID 2282930). The note with it: HepG2 AhR cis-factorial reporter transcription; actives raise or lower the signal. The essentials:
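HepG2 cells transiently transfected with cis-element-driven multiplexed reporter transcription units; endogenous transcription factor activity measured as reporter mRNA 24 h after dosing. RT-PCR, 6-FAM labelling, HpaI digestion, capillary electrophoresis; bidirectional fitting versus DMSO baseline.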

Experiment [6] in a line: ATG_AP_1_CIS: Attagene CIS-FACTORIAL HepG2 Assay for human Activator Protein 1 (AP-1) (AID 2282931). The note with it: HepG2 Attagene cis-factorial AP-1 reporter mRNA; actives raise or lower the signal. The essentials:
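Transient MRTU transfection of HepG2 → 24 h chemical treatment → RNA isolation, RT-PCR, 6-FAM labelling, HpaI digest → capillary electrophoresis. Fit: bidirectional, DMSO negative control.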

Experiment [7] in a line: ATG_AP_2_CIS: Attagene CIS-FACTORIAL HepG2 Assay for human Activator Protein 2 (AP-2) (AID 2282932). The note with it: HepG2 AP-2 cis-reporter, Attagene transcription factor profiling; actives raise or lower the signal. The essentials:
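Bidirectional curve fitting against DMSO was applied to reporter mRNA signals from HepG2 cells 24 h after dosing. Cis-promoter reporter units, transiently transfected, were read by RT-PCR plus capillary electrophoresis.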

Experiment [8] is described as follows: ATG_BRE_CIS: Attagene CIS-FACTORIAL HepG2 Assay for human Bone Morphogenetic Protein (BMP) Response Element (BRE) (AID 2282933). The note with it: HepG2 BMP response element reporter, Attagene transcription factor profiling; actives raise or lower the signal. The essentials:
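Read-out: reporter mRNA induction quantified by RT-PCR and capillary electrophoresis after 24 h chemical exposure of transfected HepG2 cells. Endogenous factor activity on the BMP response element; gain or loss fitted against DMSO baseline.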

The target in experiment [9] is Transcription factor E2F1 (Homo sapiens) (UniProt Q01094). Description: ATG_E2F_CIS: Attagene CIS-FACTORIAL HepG2 Assay for human E2F Transcription Factor 1 (AID 2282935). The note with it: HepG2 Attagene cis-reporter, E2F reporter RNA transcripts; actives raise or lower the signal. The essentials: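 Multiplexed cis-reporter assay: HepG2, transient transfection, 24 h dosing, mRNA quantitation by labeled RT-PCR and CE.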
Chain of Transcription factor E2F1 (Homo sapiens) (Q01094 whole entry, looked up): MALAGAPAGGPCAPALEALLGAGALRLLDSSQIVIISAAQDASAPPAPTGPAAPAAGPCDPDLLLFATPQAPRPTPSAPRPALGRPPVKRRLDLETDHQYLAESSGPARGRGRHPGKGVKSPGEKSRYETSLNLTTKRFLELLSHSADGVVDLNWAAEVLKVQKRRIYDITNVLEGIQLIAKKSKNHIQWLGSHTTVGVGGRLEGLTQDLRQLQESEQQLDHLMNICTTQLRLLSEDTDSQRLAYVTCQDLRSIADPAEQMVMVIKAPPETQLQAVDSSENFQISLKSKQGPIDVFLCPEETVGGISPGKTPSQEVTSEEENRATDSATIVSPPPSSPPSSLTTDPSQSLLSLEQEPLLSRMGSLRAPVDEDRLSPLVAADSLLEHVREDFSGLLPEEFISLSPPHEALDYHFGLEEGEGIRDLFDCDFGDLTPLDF

The nature of experiment [10]: ATG_E_Box_CIS: Attagene CIS-FACTORIAL HepG2 Assay for human Enhancer Box (E-box) (AID 2282936). The note with it: HepG2 E-box cis-reporter transcription, actives raise or lower the signal. The essentials:
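Multiplexed CIS reporter system in transiently transfected HepG2 cells measures native transcription factor activity. Reporter RNA after 24 h exposure is profiled by RT-PCR-capillary electrophoresis.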

Experiment [11] can be described thus: ATG_M_61_CIS: Attagene CIS-FACTORIAL HepG2 Assay for M61 Transcription Factor (Internal Marker) (AID 2282937). The note with it: HepG2 Attagene CIS-FACTORIAL M61 internal marker reporter; actives raise or lower the signal. The procedure, abridged: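 Human liver HepG2, transient MRTU transfection (cis promoter elements), 24 h compound. Total RNA → oligo(dT) RT → PCR → FAM label → HpaI → CE. Internal background marker; bidirectional fitting, DMSO = baseline.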

The nature of experiment [12]: ATG_EGR_CIS: Attagene CIS-FACTORIAL HepG2 Assay for human Early Growth Response 1 (EGR1) (AID 2282938). The note with it: HepG2 Attagene CIS-FACTORIAL EGR reporter mRNA; actives raise or lower the signal. The procedure, abridged: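 Transient transfection of human HepG2 with multiple cis-regulated reporter units, chemical exposure 24 h, total RNA isolated. Reverse transcription, PCR, fluorescent labelling and capillary electrophoresis quantify reporter transcripts; activity fitted bidirectionally against DMSO.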

Experiment [13] can be described thus: ATG_Ets_CIS: Attagene CIS-FACTORIAL HepG2 Assay for human Erythroblast Transformation Specific (ETS) (AID 2282941). The note with it: HepG2 ETS cis-reporter transcription, actives raise or lower the signal. The essentials:
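Steps: transfect HepG2 with multiple reporter units; treat compound 24 h; isolate RNA, DNase-treat, reverse-transcribe; PCR-amplify, label with 6-FAM, digest with HpaI; separate by capillary electrophoresis. Activity fitted both directions versus DMSO.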

Experiment [14] has as its target Hepatocyte nuclear factor 3-beta (Homo sapiens) (UniProt Q9Y261). The experiment can be described thus: ATG_FoxA2_CIS: Attagene CIS-FACTORIAL HepG2 Assay for human Forkhead box A2 (FOXA2) (AID 2282942). The note with it: HepG2 cis-reporter transcription factor activity, 24 h; actives raise or lower the signal. The procedure, abridged:
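Transient MRTU transfection of HepG2 liver cells; 24 h treatment; total RNA → oligo(dT) RT → PCR → FAM primer extension → HpaI cut → CE. Bidirectional fit vs DMSO.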

Experiment [15] is described as follows: ATG_FoxO_CIS: Attagene CIS-FACTORIAL HepG2 Assay for human Forkhead box O (FoxO) (AID 2282943). The note with it: HepG2 Attagene cis-reporter, FoxO element, mRNA; actives raise or lower the signal. The procedure, abridged: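 HepG2 cells transiently transfected with cis-promoter-driven multiple reporter transcription units; 24 h after chemical dosing, reporter mRNA quantified by RT-PCR, fluorescent primer extension, HpaI digestion and capillary electrophoresis. Bidirectional fitting versus DMSO baseline.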

Experiment [16] is described as follows: ATG_GATA_CIS: Attagene CIS-FACTORIAL HepG2 Assay for human GATA Binding Protein (AID 2282944). The note with it: HepG2 GATA cis-element reporter, Attagene multiplex mRNA; actives raise or lower the signal. The essentials:
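Read-out: fluorescent reporter mRNA fragments resolved by capillary electrophoresis after RT-PCR. Human liver HepG2 cells carried transiently transfected cis-regulated reporter constructs; chemicals incubated 24 h; gain or loss of signal fitted relative to DMSO.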

The nature of experiment [17]: ATG_GLI_CIS: Attagene CIS-FACTORIAL HepG2 Assay for human Zinc Finger Protein GLI1 (AID 2282945). The note with it: HepG2, Attagene cis-factorial reporter mRNA, GLI element; actives raise or lower the signal. The essentials: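 HepG2 cells transiently transfected with cis-promoter multiplexed reporter units report endogenous transcription factor activity. After 24 h chemical exposure, reporter mRNA was quantified by RT-PCR, 6-FAM labelling, HpaI digestion and capillary electrophoresis, with bidirectional fitting against DMSO.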

The nature of experiment [18]: ATG_M_19_CIS: Attagene CIS-FACTORIAL HepG2 Assay for M19 Transcription Factor (Internal Marker) (AID 2282939). The note with it: HepG2 Attagene CIS-FACTORIAL M19 internal marker reporter; actives raise or lower the signal. The procedure, abridged:
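Readout: fluorescent reporter-transcript fragments by capillary electrophoresis after RT-PCR. Human HepG2 liver cells carried transfected MRTU constructs reporting endogenous transcription-factor activity; exposure 24 h. Gain or loss of signal fitted relative to DMSO.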

Each structure is given as a SMILES string. The source made the active and inactive calls. How the source made its calls: active means hit-call score of the fitted dose curve at least 0.9, where 1 is the maximum; inactive means score below 0.9.

Chain of Aryl hydrocarbon receptor (Homo sapiens) (P35869 whole entry, looked up): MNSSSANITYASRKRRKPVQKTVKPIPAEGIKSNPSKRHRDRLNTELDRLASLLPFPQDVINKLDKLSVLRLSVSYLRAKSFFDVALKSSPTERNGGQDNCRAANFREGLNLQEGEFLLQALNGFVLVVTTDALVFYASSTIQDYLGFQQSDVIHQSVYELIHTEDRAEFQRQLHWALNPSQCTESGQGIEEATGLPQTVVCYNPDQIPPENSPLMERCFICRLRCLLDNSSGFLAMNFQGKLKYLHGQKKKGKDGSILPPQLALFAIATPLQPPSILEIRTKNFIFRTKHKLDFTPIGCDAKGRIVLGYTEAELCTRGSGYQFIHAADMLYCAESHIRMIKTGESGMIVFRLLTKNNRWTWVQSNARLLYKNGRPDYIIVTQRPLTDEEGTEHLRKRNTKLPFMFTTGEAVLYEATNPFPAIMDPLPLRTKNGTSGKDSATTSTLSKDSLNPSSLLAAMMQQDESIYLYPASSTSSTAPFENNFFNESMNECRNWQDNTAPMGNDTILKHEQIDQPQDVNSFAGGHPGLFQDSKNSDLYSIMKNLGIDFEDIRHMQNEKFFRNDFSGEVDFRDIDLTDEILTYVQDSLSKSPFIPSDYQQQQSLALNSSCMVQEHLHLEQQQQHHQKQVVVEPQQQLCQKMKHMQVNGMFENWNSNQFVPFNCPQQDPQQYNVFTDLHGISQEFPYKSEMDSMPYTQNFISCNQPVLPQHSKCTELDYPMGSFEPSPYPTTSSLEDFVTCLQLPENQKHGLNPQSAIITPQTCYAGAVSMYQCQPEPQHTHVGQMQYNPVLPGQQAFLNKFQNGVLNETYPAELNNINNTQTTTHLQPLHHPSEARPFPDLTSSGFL
Chain of Hepatocyte nuclear factor 3-beta (Homo sapiens) (Q9Y261 whole entry, looked up): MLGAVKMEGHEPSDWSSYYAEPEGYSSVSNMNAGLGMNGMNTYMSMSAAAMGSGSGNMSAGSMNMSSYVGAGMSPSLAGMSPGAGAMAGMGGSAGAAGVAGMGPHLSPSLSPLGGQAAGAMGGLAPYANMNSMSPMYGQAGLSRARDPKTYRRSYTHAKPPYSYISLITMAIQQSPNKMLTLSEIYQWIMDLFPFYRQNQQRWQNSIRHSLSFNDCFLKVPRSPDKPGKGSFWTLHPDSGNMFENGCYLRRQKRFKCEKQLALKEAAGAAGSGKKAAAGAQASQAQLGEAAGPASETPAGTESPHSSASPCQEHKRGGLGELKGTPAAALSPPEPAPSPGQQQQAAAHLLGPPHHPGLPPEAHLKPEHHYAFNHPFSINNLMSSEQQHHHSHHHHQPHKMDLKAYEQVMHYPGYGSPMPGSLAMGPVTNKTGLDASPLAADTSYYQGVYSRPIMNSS
Chain of CCAAT/enhancer-binding protein beta (Homo sapiens) (P17676 whole entry, looked up): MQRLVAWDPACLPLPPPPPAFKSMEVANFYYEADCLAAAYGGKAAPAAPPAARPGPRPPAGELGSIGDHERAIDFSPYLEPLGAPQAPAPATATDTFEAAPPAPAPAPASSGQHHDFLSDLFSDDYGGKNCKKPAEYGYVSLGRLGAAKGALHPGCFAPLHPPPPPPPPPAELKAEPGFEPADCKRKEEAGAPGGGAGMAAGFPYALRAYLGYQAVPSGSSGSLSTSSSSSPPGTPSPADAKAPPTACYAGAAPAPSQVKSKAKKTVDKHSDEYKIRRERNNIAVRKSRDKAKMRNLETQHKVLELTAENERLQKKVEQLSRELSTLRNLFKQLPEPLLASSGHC

Consider `C=C[Si](OCC)(OCC)OCC`, for which the outcome in experiment [1], in [2], in experiment [3], in [4], in experiment [5] and in experiment [6] was inactive. The result in [7], in experiment [8], in experiment [9], in experiment [10], in [11] and in experiment [12] was inactive. Further, the compound was called inactive in [13], in [14], in experiment [15], in experiment [16] and in experiment [17].
In the case of `OC1OC[C@@H](O)[C@H](O)[C@H]1O` (stereo not given in full), the call in experiment [1], in [2], in [3], in experiment [4], in [5] and in experiment [6] was inactive. For the same compound, the result in experiment [7], in [8], in experiment [9], in experiment [10], in experiment [11] and in [12] was inactive. The outcome in experiment [18], in experiment [13], in experiment [14], in [15], in experiment [16] and in [17] was inactive.
Take `C=COCCOCCOCCOC=C`: the outcome in experiment [1], in experiment [2], in [3], in experiment [4], in experiment [5] and in experiment [6] was inactive. Further, the call in [7], in experiment [8], in [9], in experiment [10], in [11] and in experiment [12] was inactive. The outcome in experiment [18], in [14], in experiment [15] and in experiment [17] was inactive.
A word on the AC50: it is the concentration at which the activity in the assay is half-maximal. On to `CCCCCCCCCCCCN`, for which the result in experiment [1], in experiment [2], in experiment [3], in [5], in experiment [6] and in [7] was inactive. Moreover, the outcome in experiment [8], in [9], in experiment [10], in experiment [11], in experiment [12] and in [18] was inactive. In addition, the compound was called inactive in [13], in experiment [14], in [15] and in experiment [17]. In addition, the concentration at half-maximal activity (AC50) in [4] is 10.2 µM (active).
For `CC(=O)[C@H]1CC[C@H]2[C@@H]3CC=C4C[C@@H](O)CC[C@]4(C)[C@H]3CC[C@]12C`, the compound was classed as inactive in experiment [1], in experiment [2], in experiment [3], in [4], in [5] and in experiment [6]. Besides, the outcome in experiment [7], in [8], in experiment [9], in experiment [10], in [11] and in experiment [12] was inactive. Besides, the result in experiment [18], in [13], in [14], in [15], in [16] and in [17] was inactive.
Regarding `CCCCCCCCC`, the call in [1], in [2], in [3], in experiment [4], in [5] and in experiment [6] was inactive. For the same compound, the result in [7], in [8], in experiment [9], in experiment [10], in experiment [11] and in experiment [12] was inactive. Further, the call in [18], in [13], in experiment [15], in experiment [16] and in experiment [17] was inactive.
On to `Cc1ccccc1C=O`, for which the compound was classed as inactive in experiment [1], in experiment [2], in experiment [3], in experiment [4], in experiment [6] and in experiment [7]. The outcome in experiment [8], in [9], in experiment [10], in experiment [11], in [12] and in experiment [18] was inactive. Moreover, the compound was classed as inactive in experiment [14], in experiment [15], in experiment [16] and in experiment [17]. Also, in experiment [5], the AC50 was 53.5 µM (active).
